# Rpn11 block: inhibitors of human proteasome Rpn11. O00487. human 26S proteasome, Ub4-pepOG fluorescence polarization; 20S core pre-blocked with epoxomicin. inhibition, % at 20 µM. hit rate 0.59% among 360,000. AID 588493;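 active = inhibition at 20 µM, scaled to each plate's controls, above about 33%, limit read from the data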
# PREPL inhibitor: human PREPL enzyme inhibition. Q4J6C6. recombinant PREPL, fluorescence polarization activity-based probe. inhibition, % at 5.96 µM. hit rate 0.68% among 320,000. AID 2751;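 note: 0% = enzyme with DMSO and 100% = wells lacking enzyme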
# PP5 primary: PP5 (human) phosphatase inhibition. AID 1987. inhibition, % at 6.7 µM. hit rate 0.18% among 320,000. purified PP5c, OMFP substrate fluorescence;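 active = inhibition above the campaign's mean inhibition across all tested compounds plus 3 SD, cut at about 9.5% in these data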;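 note: 0% = DMSO only and 100% = 100 µM cantharidin control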
# PP1 inh: blocks human PP1-alpha phosphatase, a PP5 counter-screen; P62136; purified PP1alpha, OMFP fluorescence; inhibition, % at 6.7 µM; hit rate 0.9% among 320,000;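 active = inhibition above the mean inhibition of all tested compounds plus 3 SD, computed separately for each screening campaign, cut at about 15% in these data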
# Target sequence (P62136 whole entry, looked up): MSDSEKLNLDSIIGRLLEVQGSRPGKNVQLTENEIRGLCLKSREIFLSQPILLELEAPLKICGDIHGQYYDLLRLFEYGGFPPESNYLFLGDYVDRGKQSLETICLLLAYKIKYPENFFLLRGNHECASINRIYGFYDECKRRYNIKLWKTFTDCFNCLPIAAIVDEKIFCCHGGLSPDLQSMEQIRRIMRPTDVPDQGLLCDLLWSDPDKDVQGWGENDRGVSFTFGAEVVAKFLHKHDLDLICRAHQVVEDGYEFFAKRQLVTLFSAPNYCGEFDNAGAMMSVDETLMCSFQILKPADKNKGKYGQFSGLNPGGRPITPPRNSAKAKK
# NadD inh: blocks S. aureus nicotinate mononucleotide adenylyltransferase; purified NadD enzyme, colorimetric absorbance read-out; hit rate 0.78% among 360,000; inhibition, % at 20 µM; AID 602399; in the data active = inhibition above about 26%
# PREPL confirm: confirmation of human PREPL enzyme inhibitors; shares compounds with PREPL inhibitor; recombinant PREPL, fluorescence polarization activity probe; inhibition, % at 5.96 µM; hit rate 67% among 2,000; AID 2803;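 note: 0% = protein with DMSO and 100% = wells lacking protein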
# NadD inh conf: NadD (S. aureus) inhibition, single concentration confirmation | shares compounds with NadD inh | purified S. aureus NadD, colorimetric enzyme assay | inhibition, % at 20 µM | hit rate 13% among 2,000 | AID 624309; in the data active = inhibition mostly above about 42%, no sharp cut-off; inactive = mostly below about 42%
# Starred values were filed as active, the others as inactive; x = no result shown. Rows were chosen to be rich in hits. Some 2.4% of all compounds tested hit in one or more screens of this group. Cut-off read from the data, not from the text of the source, unless noted: active = inhibition above about 43%; inactive = the rest.
SMILES,Rpn11 block,PREPL inhibitor,PP5 primary,PP1 inh,NadD inh,PREPL confirm,others
CCNC(=S)N1CCn2cccc2C1c1cccnc1 (centres undefined),2,-5,0,-8,-1,x,
C[n+]1c(-c2ccccc2)cc(CCCCc2cc(-c3ccccc3)[n+](C)c(-c3ccccc3)c2)cc1-c1ccccc1,7,46*,1,6,40*,46*,NadD inh conf=43
CCC(c1nnnn1-c1ccc2c(c1)OCCO2)N1CCC2(CC1)C(=O)NCN2c1ccccc1 (centres undefined),-14,x,x,x,3,x,
CC(=O)OC1CCC2(C)C(CCC3C4CC(N5CC5)C(C(C)=O)C4(C)CC(=O)C32)C1 (centres undefined),-2,x,x,x,15,x,
COc1ccc(-c2nc3ccccc3c(=O)n2-c2ccc(OC)cc2)cc1,-2,-4,0,-4,-2,x,
CCCCn1c(O)c(C(CC)=NCc2ccc3c(c2)OCO3)c(=O)[nH]c1=O,-4,49*,0,4,-3,49*,
CCN1C[C@]2(COC)CC[C@H](OC)[C@@]34C5C[C@H]6C(=O)C5[C@](O)(C[C@H]6OC)[C@@](O)(C(OC)C23)[C@@H]14 (some centres undefined),4,9,1,-5,4,x,
Cc1cccc(N=Nc2ccc(N(C)C)cc2)c1,6,0,4,6,6,x,
COc1ccc2[nH]c3c(c2c1)CCN=C3C,18,82*,1,10,3,41,
Cc1ccc(N)c(N)c1,-3,-1,3,-1,7,x,
Brc1ccc(-[n+]2c(-c3ccccc3)cc(-c3ccccc3)cc2-c2ccccc2)cc1,-8,56*,2,12,7,56*,
[O-]c1ccccc1-[n+]1c(-c2ccccc2)cc(-c2ccccc2)cc1-c1ccccc1,-36,45*,2,4,10,54*,
CCN(CC)c1ccc(CN2CC=C(c3ccc(F)cc3)CC2)cc1,1,46*,-2,4,-9,37,
C=CCn1c(O)c(C(C)=NCCC(c2ccccc2)c2ccccc2)c(=O)[nH]c1=O,-4,2,0,3,-5,x,
CCn1nc(-c2ccccc2)nc2c(=O)n(C)c(=O)nc1-2,9,56*,4,39*,-3,44*,
O=C1C(=O)c2ccccc2-c2ccccc21,9,53*,4,40*,3,50*,
C=CCn1c(O)c(C(C)=NCCc2c[nH]c3ccccc23)c(=O)[nH]c1=O,5,49*,-1,-2,-5,48*,
CCCC[C@@H](C)C[C@@H](C)C(=O)N(C)[C@@H](CC(C)C)C(=O)N[C@H](C(=O)N(C)[C@H](C(=O)N1C[C@@H](O)C[C@H]1C(=O)N1C(=O)C=C[C@@H]1C)C(C)C)C(C)OC(C)=O (some centres undefined),4,50*,x,x,-11,48*,
CCCCn1c(O)c(C(C)=NCCc2c[nH]c3ccccc23)c(=O)[nH]c1=O,-4,44*,3,1,-6,36,
CCN1C[C@]2(COC(=O)c3ccccc3N)CC[C@H](OC)C34[C@@H]5C[C@H]6[C@H](OC)[C@@H]5[C@](O)(C[C@@H]6OC)[C@@](O)([C@H]13)[C@@H](OC)[C@@H]42,-1,53*,4,0,2,46*,
C=CCn1c(O)c(C(CC)=NCc2ccc3c(c2)OCO3)c(=O)[nH]c1=O,-6,55*,1,-2,-4,53*,
CN1CC2([N+](=O)[O-])CC=C(Cl)C([N+](=O)[O-])(C1)C2 (centres undefined),-6,-4,-2,-2,1,x,
C=CCN1C(=O)c2ccccc2Sc2ccc(C(=O)N3CCC4(CC3)OCCO4)cc21,-2,-7,1,1,-3,x,
Cc1nc2c(=O)n(C)c(=O)nc-2n(C)n1,3,44*,11*,44*,-3,51*,
CCCCn1c(O)c(C(=O)/C=C/c2ccc3c(c2)OCO3)c(=O)[nH]c1=O,6,-3,1,-1,4,x,
SMILES,Rpn11 block,PREPL inhibitor,PP5 primary,PP1 inh,NadD inh,PREPL confirm,others
Cc1[nH]c2ccccc2c1CCNCc1cccnc1,0,-6,-2,3,-4,x,
O=C(Cn1c(=O)n(CC2CS2)c2ccccc21)N1CCCCCC1 (centres undefined),-1,1,-1,-1,-4,x,
Cc1[nH]c2ccc(OCc3ccccc3)cc2c1CCN,0,50*,2,-1,-8,44*,
Cc1ccc(N)cc1N,-2,54*,2,-2,3,4,
CCN1C[C@]2(C)CC[C@H](O)[C@]34C1[C@H](C[C@H]23)[C@@]1(O)C[C@H](OC)[C@H]2C[C@@H]4[C@@H]1C2O (some centres undefined),-1,8,1,3,0,x,
CCN1CC2(COC(=O)c3ccccc3N)CCC(OC)C34C5CC6C(OC)CC(O)(C5C6OC)C(O)(C(OC)C23)C14 (centres undefined),1,45*,-1,-3,5,45*,
COC(=O)[C@@H]1C[C@@]1(C)[C@@H](NP(=O)(c1ccccc1)c1ccccc1)c1ccccc1,-4,48*,3,-2,-1,56*,
CN1C[C@H](CO)C[C@@H]2c3cccc4[nH]cc(c34)C[C@H]21,-12,10,1,-11,-2,x,
CN1C[C@H](CNC(=O)OCc2ccccc2)C[C@@H]2c3cccc4c3c(cn4C)C[C@H]21,-74,64*,2,7,-2,61*,
COc1ccc(CN2CC=C(c3ccc(F)cc3)CC2)cc1Br,2,x,x,x,-1,x,
CCCNC(=O)N1[C@H]2CC[C@@H]1C(C(=O)OC)=C(c1cc3ccccc3s1)C2,1,-1,1,-1,-2,x,
Cc1ncoc1C(=O)NCC1=C(c2ccc3ccccc3c2)C[C@@H]2CC[C@H]1N2Cc1ccco1,-3,x,x,x,2,x,
O=C(c1ccc2c(c1)N(Cc1ccccc1)CCS2)N1CCC2(CC1)OCCO2,-3,58*,3,2,-4,55*,
Cc1ccc(N2C(=O)NC(=O)/C(=C\C=C\c3ccco3)C2=O)cc1C,32,-11,-3,-2,2,x,
CCN1C[C@]2(COC)CC[C@H](O)[C@]34C1[C@](O)([C@@H](OC)[C@H]23)[C@@]1(O)C[C@H](OC)[C@H]2C[C@@H]4[C@@H]1[C@H]2OC,1,1,-1,-1,4,x,
COC(=O)C1=C(c2ccc(F)cc2F)C[C@@H]2CC[C@H]1N2C(=O)NC(C)C,3,9,1,2,-5,x,
C[C@]12CCC(=O)C[C@H]1CC[C@@H]1[C@@H]2CC[C@]2(C)[C@@H](O)CC[C@@H]12,x,-2,3,-5,x,x,
COc1ccc2[nH]c(C)c(CCNCc3cn(C)c4ccccc34)c2c1,4,70*,0,-2,-2,54*,

# Screening results (PubChem BioAssay)
